From PubChem
Pf apPOL inh: Pf-apPOL DNA polymerase inhibition; AID 1794808; inhibition, % at 10 µM; Recombinant Pf-apPOL, molecular beacon fluorescence, 1.5 h; hit rate 0.25% among 210,000
mHTT-CaM PPI inh: mHTT-calmodulin interaction abrogation; P42858; inhibition, % at 15 µM; AlphaScreen His-mHTT/GST-CaM binding, luminescence; hit rate 3.6% among 190,000;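 also: 0% = both proteins with DMSO and 100% = one protein alone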
* = called active by the depositor; · = no result given. Sampled rows, rich in hits. Any-hit rate of the full collection: about 3.5%. Rule as the data show it: active = inhibition above about 50%; inactive = the rest.

SMILES	Pf apPOL inh	mHTT-CaM PPI inh
Cn1cc(CC(=O)NCC2CC2)c2cccnc21	-1	-5
CS(=O)(=O)N(Cc1ccccc1Cl)c1ccc(C(N)=O)cc1	-4	-5
COc1ccc(C(=O)CC2(O)C(=O)N(CCc3ccccc3)c3ccccc32)cc1[N+](=O)[O-] (stereo not given)	15	71*
CCCOc1ccc(C(=O)Nc2ccc(N3CCCC3)cc2)cc1	-6	3
Cn1c(=O)c(NCCc2c[nH]c3ccccc23)nc2ccncc21	4	100*
Cc1cc(C(=O)NNC(=O)CSCc2cccc3ccccc23)no1	0	·
O=C(NCc1ccc(N2CCCCC2)nc1)c1cccs1	1	20
Cc1cc(C2CCCCC2)ccc1O	-2	3
CCN1C(=O)/C(=C\c2nc3ccccc3c(=O)n2-c2ccccc2[N+](=O)[O-])c2ccccc21	-2	56*
CN1CCC(N(C)Cc2cc(Cl)ccc2O)CC1	-9	0
CCSC1=N/C(=C\c2c(OC)cc(OC)cc2OC)C(=O)S1	-81	43
O=C(Nc1nccs1)c1cccc(NS(=O)(=O)c2ccc([N+](=O)[O-])cc2)c1	-4	10
COc1ccccc1C=C1Oc2c(ccc3c2CN(CCN2CCOCC2)CO3)C1=O	-24	57*
COc1cccc(/C=C2/C(=O)N(c3cccc(Cl)c3)N=C2C)c1	-3	96*
COc1ccc(OC)c(C2CC(c3ccc(C)cc3)Nc3nnnn32)c1 (stereo not given)	0	6
Cc1nnsc1C(=O)Nc1ccc(CN2CCS(=O)(=O)CC2)cc1	-3	·
Cc1cc(C)n2nc(SCC(=O)Nc3cccc(Cl)c3)nc2n1	-9	6
COc1ccc(C2/C=C\CN(S(=O)(=O)c3ccc4ccccc4c3)CC(=O)N2Cc2ccc(F)cc2)cc1 (stereo not given)	-6	17
COc1ccc(C=Nc2nc3ccccc3[nH]2)cc1	-11	·
Cc1nc2cc(N=Cc3ccccc3O)ccc2n1C	19	8
CC(=O)Nc1nc(C)c(-c2csc(Nc3ccc(C(=O)O)cc3)n2)s1	-7	5
CCN(CC)CCSc1nc2ccc(OC)cc2[nH]1	5	26
O=C1OC(c2ccccc2Br)=N/C1=C\C=C\c1ccccc1	-6	45
NC(=O)C1=C2CCCN2c2ccc(F)cc2S1(=O)=O	0	-13
Cc1noc(C)c1S(=O)(=O)N1CCSCC1	-5	·
SMILES	Pf apPOL inh	mHTT-CaM PPI inh
CCC(=O)NC(c1ccccc1OC)c1ccc2cccnc2c1O (stereo not given)	-1	100*
Cc1ccnc(N2CCCC(C(=O)NCCc3ccccc3Cl)C2)n1 (stereo not given)	-2	3
Cn1nc(-c2nc(C3CC3)no2)c2c1CCN(C(=O)Nc1ccccc1C(F)(F)F)C2	2	17
Cn1c(N2CCC(C(=O)N3CCC(Cc4ccccc4)CC3)CC2)cc(=O)n(C)c1=O	-2	75*
COc1ccc(-c2csc(Nc3cc(C)ccn3)n2)cc1	-2	-5
COc1cc(/C=C2/C(=O)N(c3ccc(Cl)c(Cl)c3)N=C2C)ccc1OC(C)C	-6	4
COc1ccc(Br)cc1CNC(=O)CN1N=C(c2ccc(Cl)cc2)CCC1=O	-14	52*
O=C(NCC(O)(c1ccccc1)C(F)(F)F)c1ccsc1 (stereo not given)	-9	-18
O=C(NCc1ccco1)c1cc(-c2ccc(Br)s2)nc2ccccc12	-4	35
CCCn1ccc2oc(C)c(C(=O)N3CCN(c4ccccc4)CC3)c2c1=O	1	29
O=c1[nH]nc(SCc2ccc(F)cc2)c(=O)[nH]1	1	-5
O=C(Cc1ccccc1Cl)N1CCC2(C1)C(=O)Nc1ccccc12 (stereo not given)	-6	1
CC(C)(C)n1nc2c(c1NC(=O)c1ccco1)CSC2	39	71*
COc1ccccc1Nc1nc(-c2c(C)nc3cc(C)ccn23)cs1	-1	76*
O=C(Cn1c(-c2ccccc2F)nc2ccccc2c1=O)Nc1ccc(F)c(Cl)c1	-1	91*
COc1cc(O)c(C(CCN2CCCC2)c2ccc(N(C)C)cc2)c(OC)c1 (stereo not given)	-4	60*
Cc1ccccc1C1CCCN1C(=O)c1c(Cl)cnn1C (stereo not given)	1	5
CN(C1=CC(=O)c2ccccc2C1=O)c1ccccc1	5	60*
Cc1ccc(CNC(=O)C2CCCN(C(=O)c3cccc(C(F)(F)F)c3)C2)cc1 (stereo not given)	11	32
COc1ccccc1OCCN1C(=O)Cc2c(C)nc(C)nc21	2	6
COc1ccc(C=C2Oc3cc(C)cc(O)c3C2=O)cc1	4	38
O=c1/c(=C/c2cccs2)sc2nc(-c3cccc(Cl)c3)nn12	-4	6
CCOc1cc2c(cc1OCC)C1CC(=O)N(c3ccc(OC)c(OC)c3)C(=O)N1CC2 (stereo not given)	0	28
COc1cccc(CN2CC(c3nc(C)no3)C2)c1OC	-4	-20
CC1CCCCC1NC(=O)Nc1cn(C)c2ccccc12 (stereo not given)	-1	-10
SMILES	Pf apPOL inh	mHTT-CaM PPI inh
Cc1cccc(-n2c(=O)n(C3CC3)c(=O)c3c2ncn3Cc2cccc(F)c2)c1	2	10
O=C1C=CC(=NS(=O)(=O)c2ccc(Cl)cc2)C=C1	-6	48
COc1c(C(=O)N2CCOCC2)sc2ccc(F)cc12	-1	-5
CC(=O)N(C(C)=O)c1ncc2c([nH]c3ccccc32)c1C#N	-3	83*
Cc1cccc(C2=N/C(=C\c3coc4ccccc4c3=O)C(=O)O2)c1	-8	3
CCCNC(=O)c1cc2c(n1C)CCN(Cc1cccc(C)c1)C2	10	23
COc1cc(NC(=O)Nc2cccc3cccnc23)cc(OC)c1OC	-6	30
CSc1cccc(NC(=O)c2nnn(Cc3cccc(Cl)c3)c2N)c1	-3	11
Cc1ccc(Cl)cc1N1CCN(CC(O)c2ccc3c(c2)CCN3)CC1 (stereo not given)	-4	71*
CCC(=O)Nc1nc(C)c(-c2csc(Nc3ccc(N(C)C)cc3)n2)s1	2	93*
CCOC(=O)C1CCCN(C(=O)c2cnn(-c3cccc(F)c3)c2C)C1 (stereo not given)	-4	-4
COc1ccc(OC)c(NC(=O)N2CC3CCCN3c3ccccc32)c1 (stereo not given)	1	83*
COc1cccc(C(=O)N2CCC(c3noc(-c4ccccc4)n3)CC2)c1OC	0	7
Cc1c(Cl)cccc1S(=O)(=O)N1CCCC(C)(C(=O)NCc2ccc(F)cc2)C1 (stereo not given)	0	86*
CC(C)(C)C1=CC(=Cc2cc(C(C)(C)C)c(O)c(C(C)(C)C)c2)C=C(C(C)(C)C)C1=O	·	18
COc1ccccc1C1(CNC(=O)C2CC=CCC2)CCOCC1 (stereo not given)	-4	-2
